The entries come from a sample that favours hits as a whole.
Dicer inh: human Dicer pre-microRNA cleavage inhibition; cat-ELCCA pre-miR-21 Dicer processing, chemiluminescence; hits give high values; z-score at 25 µM; actives 6% (n = 47,000); in the data active means z-score above about 3, passing the limit was not always enough;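 further: plate controls were vehicle for no effect and no enzyme for full effect; higher signal means more uncleaved substrate so more Dicer inhibition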
An asterisk follows results filed as active.

CN(C)c1scc(-c2ccccc2)c1C#N was read as Dicer inh 15*.
Screening CC(C)Cn1c(C(C)O)nc2ccccc21 (stereo not given) returned Dicer inh -0.35.
Screening CC(C)(C)c1ccc(C(=O)/C=C2\NC(=O)CS2)cc1 returned Dicer inh -2.26.
For Nc1ncnc2c1nc(SCCC(=O)O)n2Cc1ccccc1 the results were Dicer inh -0.23.
Screening O=C(CC(Sc1ccccc1C(=O)O)c1ccc(F)cc1)c1ccc(F)cc1 (stereo not given) returned Dicer inh -5.79.
O=C(CO/N=C/c1ccc(Cl)cc1Cl)NNC(=S)Nc1cc(Cl)ccc1Cl was read as Dicer inh 5.62*.
COC(=O)C1=C(Nc2ccccc2NS(=O)(=O)c2ccc(C(F)(F)F)cc2Cl)CSC1 was read as Dicer inh -0.77.
Cn1nnnc1SCC(=O)NC1Cc2ccccc2C1 was read as Dicer inh 1.44.
Screening COc1cc(C=Nc2ccc3oc(=O)ccc3c2)cc(OC)c1OC returned Dicer inh 0.4.
`CCOC(=O)c1cccc(CSC(=N)N)c1` gave Dicer inh -0.3.
`NC(=O)C1CCN(C(=O)CSc2ncccn2)CC1` gave Dicer inh 3.6*.
NC(=O)CN1C(=O)/C(=C\c2ccc(F)cc2)N=C1c1ccccc1 was read as Dicer inh 0.21.
`CC1CN(c2ccc([N+](=O)[O-])cc2)CC(C)O1` (stereo not given) gave Dicer inh -0.22.
`COc1ccc(C2/C(=C(\O)c3ccc(C)cc3)C(=O)C(=O)N2CCCn2ccnc2)cc1` (stereo not given) gave Dicer inh -0.25.
For COc1cccc(C2C(C(=O)OC(C)C)=C(C)Nc3nc4ccccc4n32)c1 (stereo not given) the results were Dicer inh -1.62.
Screening Cc1ccc(S(=O)(=O)N/N=C/c2ccc3ccccc3c2O)cc1 returned Dicer inh 3.25*.
`CC1=CC(C)(C)N(C(=O)Nc2ccc(C)cc2)c2ccc(C)cc21` gave Dicer inh -0.67.
Screening Cc1ccc(-c2[nH]ncc2Sc2ccc(C(F)(F)F)cn2)cc1 returned Dicer inh -0.86.
Screening O=C1Nc2ccc(Br)cc2/C1=N/N=C/c1ccncc1 returned Dicer inh 23.5.
For Cc1cc(NCc2ccc3c(c2)OCO3)ccc1Br the results were Dicer inh 3.81*.
`CC1=C(C(=O)Nc2ccccc2)C(c2cccs2)C(C#N)=C(SCC(N)=O)N1` (stereo not given) gave Dicer inh 1.4.
Screening COc1ccc(OC)c([N+](=O)[O-])c1N1CCOCC1 returned Dicer inh -0.37.
For COc1ccc(Nc2nc(NC(=O)Nc3ccc(Cl)cc3)n[nH]2)cc1 the results were Dicer inh 10.1*.
O=C1/C(=C\c2cccs2)N=C(c2ccccc2)N1Cc1ccc(Cl)cc1 was read as Dicer inh -0.52.
Screening CNC(=S)Nc1cc(C(F)(F)F)cc(C(F)(F)F)c1 returned Dicer inh 1.33.
For CCOc1ccc2c(c1)C(C)=CC(C)(C)N2C(=O)Nc1ccc(F)cc1 the results were Dicer inh 0.91.
Screening Cc1cc(C)c(S(=O)(=O)Nc2cc(Cl)c3oc(=O)sc3c2)c(C)c1 returned Dicer inh 12.4*.
Nc1cccc(-c2nc3cc(Cl)ccc3o2)c1 was read as Dicer inh 4.51*.
Cc1nc(N2CCN(c3ccccc3)CC2)nc2c1C(=O)CC(C)C2 (stereo not given) was read as Dicer inh 0.21.
Screening COC(=O)c1cc(=O)n(-c2ccccc2C(F)(F)F)[nH]1 returned Dicer inh 3.23*.
Screening C=CCSc1n[nH]c(=O)n1-c1ccc2c(c1)OCCO2 returned Dicer inh -0.45.
`Nc1nc2ccc(Oc3ccc4nc(N)sc4c3)cc2s1` gave Dicer inh 3.68*.
Screening COCc1cc(C)nc2sc(C(=O)OC)c(N)c12 returned Dicer inh 1.03.
COc1ccc(CN2CCN(Cc3cc(Br)ccc3OC)CC2)cc1 was read as Dicer inh 0.33.
Screening CCOC(=O)c1c(NC(=O)CCC(=O)O)sc2c1CCCC2 returned Dicer inh 2.2.
Screening c1ccc(Nc2ncnc3c2sc2ncccc23)cc1 returned Dicer inh -0.49.
Screening CN(C)NC(=O)NC(=O)c1ccc(Oc2cc(Cl)cc(Cl)c2)c([N+](=O)[O-])c1 returned Dicer inh -0.73.
`COc1cccc(C2Nc3nonc3NC3=C2C(=O)CC(C)(C)C3)c1` (stereo not given) gave Dicer inh -1.45.
Nc1ccc2oc(-c3ccc(-c4nc5cc(N)ccc5o4)cc3)nc2c1 was read as Dicer inh 1.09.
`CN(C)c1ccc(NC(=O)c2cnccn2)cc1` gave Dicer inh 2.79.
For CCCSc1ccc2c3c(cccc13)C(=O)N(CCc1ccc(OC)c(OC)c1)C2=O the results were Dicer inh -0.85.
`O=C(CN1C(=O)c2ccccc2S1(=O)=O)c1ccccc1` gave Dicer inh -1.15.
CCOC(=O)c1c(C)n(C)c2ccc(OCC(O)CN3CCOCC3)cc12 (stereo not given) was read as Dicer inh 1.89.
`CSc1ccc([N+](=O)[O-])c(CS(=O)(=O)c2ccccc2)c1` gave Dicer inh -0.58.
COc1ccc(C(O)c2nccn2C)cc1OC (stereo not given) was read as Dicer inh 3.51*.
`Cc1nc2cc(NCc3ccco3)ccc2n1C` gave Dicer inh 1.88.
Screening CCCC[C@@]1(C2CCCC2)Cc2cc(OCC(=O)O)c(Cl)c(Cl)c2C1=O returned Dicer inh 3.95*.
For COc1ccc(-c2c(C(F)(F)F)[nH]n3c(=O)cc(-c4cccc([N+](=O)[O-])c4)nc23)cc1 the results were Dicer inh 7.89.
For C(#Cc1ccc(C#CCN2CCCCC2)cc1)CN1CCCCC1 the results were Dicer inh -0.81.
`COC(=O)C1=C(C)NC2=C(C(=O)CC(c3ccccc3)C2)C1c1ccccn1` (stereo not given) gave Dicer inh 2.29.
`CCOC(=O)C1=C(C)Nc2nc3ccccc3n2C1c1ccccc1Cl` (stereo not given) gave Dicer inh -0.77.
Screening CCCn1c(NCc2cccs2)nc2ccccc21 returned Dicer inh 3.15*.
For FC(F)(F)c1cnc(NCc2cccnc2)c(Cl)c1 the results were Dicer inh 0.67.
COc1ccccc1C1SCCN1S(=O)(=O)c1ccc(Cl)cc1 (stereo not given) was read as Dicer inh 1.2.
`Oc1ccccc1C1=NN2C(C1)c1cc(Cl)ccc1OC2c1cccnc1` (stereo not given) gave Dicer inh 4.83.
Cc1nc(N2C(=O)c3oc4ccccc4c(=O)c3C2c2ccco2)sc1C (stereo not given) was read as Dicer inh 0.12.
Screening CCOC(=O)C(NC(C)=O)C(=O)OCC returned Dicer inh -0.76.
`Cn1c(/C=C/c2cccc(Oc3ccccc3)c2)c([N+](=O)[O-])c(=O)n(C)c1=O` gave Dicer inh -0.61.
